Consider eight molecules from PubChem BioAssay (Tox21).

The nature of assay [1]: Nuclear factor erythroid 2-related factor 2/antioxidant responsive element (Nrf2/ARE) small molecule agonists: qHTS cell viability counter screen in human keratinocytes (AID 1919968; active = well fitted curve in the direction sought with a large enough effect in the repeat runs; an effect the other way counts as inactive or inconclusive; note: nearly all actives have a fitted effect of over 55% in size). The method in brief: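 KeratinoSens cells (HaCaT keratinocytes stably carrying an ARE-luciferase reporter) were seeded at 1,500 cells/well and rested 5 h at 37 C/5% CO2. They were then exposed to compounds in DMSO for 23 h. Viability was read by CellTiter-Fluor fluorescence after 1 h.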
(In general: qHTS replaces the single test concentration by a dilution series.)

Assay [2] can be described thus: Nuclear factor erythroid 2-related factor 2/antioxidant responsive element (Nrf2/ARE) small molecule agonists: luciferase reporter gene qHTS assay in human keratinocytes (AID 1919969). Note: nearly all actives have a fitted effect of over 35% in size.
For assay [3], the target named is Gonadotropin-releasing hormone receptor (Homo sapiens) (UniProt P30968). Kind of assay: Human gonadotropin-releasing hormone receptor (GnRHR) small molecule agonists, calcium flux assay in GnRHR-HEK293 cells (AID 1920063). Note: nearly all actives have a fitted effect of over 35% in size. The method in brief: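 HEK293 cells stably expressing human GnRHR were plated 18 h at 37 °C, loaded with calcium dye 1 h at 37 °C, then given compound in agonist mode; fluorescence (Ex/Em 480/540) read kinetically for 3 min at 1 s intervals.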
Gonadotropin-releasing hormone receptor (Homo sapiens), sequence (P30968 whole entry, looked up): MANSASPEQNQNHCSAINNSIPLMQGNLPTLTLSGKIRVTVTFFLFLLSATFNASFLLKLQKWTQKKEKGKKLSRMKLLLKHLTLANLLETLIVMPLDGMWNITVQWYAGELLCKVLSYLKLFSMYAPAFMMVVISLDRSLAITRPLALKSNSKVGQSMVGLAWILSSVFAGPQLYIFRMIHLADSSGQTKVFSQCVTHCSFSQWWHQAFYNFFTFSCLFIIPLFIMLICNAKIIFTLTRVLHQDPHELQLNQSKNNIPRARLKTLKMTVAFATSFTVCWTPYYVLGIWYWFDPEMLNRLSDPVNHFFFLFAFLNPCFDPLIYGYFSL

The target of assay [4] is KiSS-1 receptor (Homo sapiens) (UniProt Q969F8). Kind of assay: Human kisspeptin (KISS1R) small molecule agonists, calcium flux assay in KISS1R-HEK293 cells (AID 1920064; active = well fitted curve in the direction sought with a large enough effect in the repeat runs; an effect the other way counts as inactive or inconclusive). The essentials:
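HEK293 cells stably expressing human KISS1R were plated 18 h at 37 °C, loaded with calcium dye for 1 h at 37 °C, then given compound by pin tool. Fluorescence (Ex/Em 480/540) was read kinetically for 3 min.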

A short description of assay [5]: G protein-coupled receptor (GPCR) small molecule agonists, calcium flux assay: HEK293 wild type cell line counter screen (AID 1920065). The method in brief: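 Cells were plated and cultured 18 h at 37 C/5% CO2, then loaded with calcium dye for 1 h at 37 C. Compounds in DMSO were pin-transferred in agonist mode, and fluorescence (Ex/Em 480/540) was read kinetically for 3 min at 1 s intervals.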
In general terms: Calcium assays in cells follow changes in intracellular calcium, usually with a dye or a luminescent sensor.

Assay [6] in a line: p53 small molecule agonists, cell-based qHTS assay with human liver microsomes: qHTS cell viability counter screen (AID 1963579). Note: nearly all actives have a fitted effect of over 45% in size. The method in brief:
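Metabolic activation used human liver microsomes and NADPH, both 0.5 mg/mL final, over 16 hours at 37 C on p53RE-bla cells (4,000/well). Cytotoxicity measured by CellTiter-Glo luminescence, 30 min at room temperature.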

Assay [7] is described as follows: p53 small molecule agonists, cell-based qHTS assay with rat liver microsomes: qHTS cell viability counter screen (AID 1963580). Note: nearly all actives have a fitted effect of over 45% in size. The essentials:
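Intracellular ATP, by CellTiter-Glo luminescence, defines viability. HCT-116 p53RE-bla cells, 4,000 per well, were compound-treated in the presence of rat liver microsomes and NADPH for 16 h at 37 C.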

Assay [8] in a line: p53 small molecule agonists, cell-based qHTS assay: qHTS cell viability counter screen (AID 1963581). Note: nearly all actives have a fitted effect of over 45% in size. The essentials: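 p53RE-bla HCT-116 cells were exposed to compounds for 16 h at 37 C; after the beta-lactamase FRET read in the same wells, CellTiter-Glo was added and luminescence (intracellular ATP) read after 30 min at room temperature.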
The target of assay [9] is 5-hydroxytryptamine receptor 2A (Homo sapiens) (UniProt P28223). The assay is described as follows: 5-hydroxytryptamine receptor 2A (HTR2A) small molecule antagonists, cell-based qHTS assay (AID 1963586). Note: nearly all actives have a fitted effect of over 45% in size. Note: potency is the fitted concentration of half-maximal effect. The essentials:
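Antagonist-mode intracellular calcium assay: DOI (4 nM) added after 5 min compound pre-incubation at room temperature to dye-loaded HTR2A-CHO cells. Fluorescence followed for 3 min, sampled every second.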

Assay [10] has the same target. Kind of assay: 5-hydroxytryptamine receptor 2A (HTR2A) small molecule agonists, cell-based qHTS assay (AID 1963587). Note: nearly all actives have a fitted effect of over 30% in size. The method in brief: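 Kinetic calcium-flux fluorescence (2 min, 1 sec intervals) after compound addition in agonist mode. HTR2A-CHO cells were cultured 18 h, then dye-loaded 1 h at 37 C.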
Assay [11] concerns the target Muscarinic acetylcholine receptor M1 (Homo sapiens) (UniProt P11229). The assay is described as follows: Cholinergic receptor muscarinic 1 (CHRM1) small molecule antagonists, cell-based qHTS assay (AID 1963588). Note: nearly all actives have a fitted effect of over 40% in size. The method in brief: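 CHRM1-CHO calcium-flux assay, antagonist mode. Cells were seeded 18 h, dye-loaded 1 h at 37 C and given compound for 5 min at RT, then acetylcholine was added at 50nM. FDSS fluorescence was read 3 min; 15 concentrations, three runs.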

For assay [12] the target is unchanged. Kind of assay: Cholinergic receptor muscarinic 1 (CHRM1) small molecule agonists, cell-based qHTS assay (AID 1963589). Note: nearly all actives have a fitted effect of over 35% in size. The essentials:
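CHO cells stably expressing human CHRM1, seeded 18 h at 37 C/5% CO2, dye-loaded 1 h at 37 C, then given compound in agonist mode; intracellular calcium fluorescence read kinetically at 1 s intervals. Fifteen concentrations, three independent runs.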

Assay [13] can be described thus: cAMP Responsive Elements (CRE) small molecule agonists, cell-based qHTS assay (AID 1963590). The essentials: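 CRE-bla HEK 293T cells in DMEM with 10% dialyzed FBS, NEAA, pyruvate and 25 mM HEPES were plated 18 h at 37 C/5% CO2, then exposed to compounds in DMSO for 3 h before LiveBLAzer B/G FRET substrate addition.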
Assay [14] in a line: cAMP Responsive Elements (CRE) small molecule antagonists, cell-based qHTS assay (AID 1963591; active = well fitted inhibition curve with a large enough effect in the signal ratio in the repeat runs, not every such curve was filed as active; the % refers to the signal ratio). The essentials: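 CRE-bla HEK293T cells were plated 18 h at 37 °C/5% CO2, pinned with compound in DMSO, then stimulated with NKH477 at 0.25 uM final for 3 h. LiveBLAzer B/G FRET substrate was added and plates incubated 2 h at room temperature.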
The target in assay [15] is Beta-2 adrenergic receptor (Homo sapiens) (UniProt P07550). The assay is described as follows: Adrenergic beta2 receptor (ADRB2) small molecule antagonists, cell-based qHTS assay (AID 1963592). Note: series mostly up to about 92 µM; nearly all actives have a fitted effect of over 50% in size. The essentials:
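Cells (CHO, stable ADRB2 overexpression) incubated 18-20hr at 37C; compounds added from DMSO; agonist mix (1nM isoproterenol, 100uM IBMX, 25uM Ro-20-1724) added; 0.5hr RT; d2-cAMP and anti-cAMP-cryptate added; 1hr RT; 665/615 nm read.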

The target of assay [16] is D(2) dopamine receptor (Homo sapiens) (UniProt P14416). Kind of assay: Dopamine D2 receptor (DRD2) small molecule agonists, cell-based qHTS assay (AID 1963594). Note: nearly all actives have a fitted effect of over 35% in size. The method in brief: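 cAMP accumulation in DRD2-HEK293 cells measured by HTRF after 1 h detection; compounds added 10 min before NKH477 (200nM […]) forskolin-analogue stimulation, 30 min at room temperature, with Ro20-1724 present at 0.1 mM final.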
D(2) dopamine receptor (Homo sapiens), sequence (P14416 whole entry, looked up): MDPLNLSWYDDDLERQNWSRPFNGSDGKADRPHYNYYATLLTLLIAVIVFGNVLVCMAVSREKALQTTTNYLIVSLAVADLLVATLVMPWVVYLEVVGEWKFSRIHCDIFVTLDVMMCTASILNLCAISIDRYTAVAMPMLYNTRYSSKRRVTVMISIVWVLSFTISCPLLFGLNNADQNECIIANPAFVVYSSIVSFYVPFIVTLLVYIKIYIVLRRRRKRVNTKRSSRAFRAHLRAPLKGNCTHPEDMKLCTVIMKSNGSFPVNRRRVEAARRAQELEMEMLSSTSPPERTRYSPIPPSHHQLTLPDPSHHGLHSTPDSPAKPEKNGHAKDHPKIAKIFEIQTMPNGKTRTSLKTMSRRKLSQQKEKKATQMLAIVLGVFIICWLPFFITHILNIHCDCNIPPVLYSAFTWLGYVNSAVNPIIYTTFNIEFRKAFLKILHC

Assay [17] has the same target. The assay is described as follows: Dopamine D2 receptor (DRD2) small molecule antagonists, cell-based qHTS assay (AID 1963595; active = well fitted inhibition curve with a large enough effect in the signal ratio in the repeat runs, with a control signal flat; the % refers to the signal ratio). The method in brief: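 Cells were plated and grown for 24 h at 37 °C. Ro20-1724 (0.1 mM final) went in first, then compound for 10 min. NKH477 (200 nM) with quinpirole (12 nM) followed for 30 min at RT, then HTRF detection reagents for 1 h.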

In assay [18] the target is Beta-2 adrenergic receptor (Homo sapiens) (UniProt P07550). Kind of assay: Adrenergic beta2 receptor (ADRB2) small molecule agonists, cell-based qHTS assay (AID 1963593).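 Note: CHO cells stably overexpressing human ADRB2.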 The essentials:
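CHO cells stably over-expressing ADRB2 were plated overnight at 37C, then dosed with compounds plus a stimulation mix containing 100uM IBMX and 25uM Ro-20-1724 for 0.5hr at room temperature. cAMP was measured by HTRF competition, 1hr.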

A number with no mark means an inactive call. Inconclusive results are not listed. Activity calls are given as the source filed them. Unless noted, calls come from the whole dose curve.
% is set by controls: 0 for no effect and ±100 for the full control effect.

KiSS-1 receptor (Homo sapiens), sequence (Q969F8 whole entry, looked up): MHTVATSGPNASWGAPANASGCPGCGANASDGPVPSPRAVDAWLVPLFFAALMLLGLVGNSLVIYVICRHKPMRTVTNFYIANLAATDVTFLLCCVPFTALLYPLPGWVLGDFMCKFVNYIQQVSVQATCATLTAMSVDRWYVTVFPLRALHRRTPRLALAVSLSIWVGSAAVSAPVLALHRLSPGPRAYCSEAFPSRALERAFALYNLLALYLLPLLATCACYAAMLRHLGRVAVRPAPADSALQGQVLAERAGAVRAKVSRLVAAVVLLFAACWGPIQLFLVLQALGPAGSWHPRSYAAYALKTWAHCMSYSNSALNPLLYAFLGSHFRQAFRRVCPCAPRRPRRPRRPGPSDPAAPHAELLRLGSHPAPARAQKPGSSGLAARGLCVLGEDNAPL
Muscarinic acetylcholine receptor M1 (Homo sapiens), sequence (P11229 whole entry, looked up): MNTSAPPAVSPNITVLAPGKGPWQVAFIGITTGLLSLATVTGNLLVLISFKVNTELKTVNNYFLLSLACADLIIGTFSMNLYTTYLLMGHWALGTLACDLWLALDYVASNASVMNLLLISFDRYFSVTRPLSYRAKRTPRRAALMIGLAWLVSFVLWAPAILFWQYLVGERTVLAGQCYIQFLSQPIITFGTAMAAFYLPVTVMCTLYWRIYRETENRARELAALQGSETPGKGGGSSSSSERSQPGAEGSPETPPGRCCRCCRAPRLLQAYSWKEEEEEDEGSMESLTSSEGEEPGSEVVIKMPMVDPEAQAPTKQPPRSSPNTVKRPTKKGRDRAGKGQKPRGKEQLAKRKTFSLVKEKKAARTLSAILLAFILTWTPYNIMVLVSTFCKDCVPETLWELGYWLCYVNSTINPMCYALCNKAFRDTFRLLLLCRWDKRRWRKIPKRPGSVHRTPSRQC
Beta-2 adrenergic receptor (Homo sapiens), sequence (P07550 whole entry, looked up): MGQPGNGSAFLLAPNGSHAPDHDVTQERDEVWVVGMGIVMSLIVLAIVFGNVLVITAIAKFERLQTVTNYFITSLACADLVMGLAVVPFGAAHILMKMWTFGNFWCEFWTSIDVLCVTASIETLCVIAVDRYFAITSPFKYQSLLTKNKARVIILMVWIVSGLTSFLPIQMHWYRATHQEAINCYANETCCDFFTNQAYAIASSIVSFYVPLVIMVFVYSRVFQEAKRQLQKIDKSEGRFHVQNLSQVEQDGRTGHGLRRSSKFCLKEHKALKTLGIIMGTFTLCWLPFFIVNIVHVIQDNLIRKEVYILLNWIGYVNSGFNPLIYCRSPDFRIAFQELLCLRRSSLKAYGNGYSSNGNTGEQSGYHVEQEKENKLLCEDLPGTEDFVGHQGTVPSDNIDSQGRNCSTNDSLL
5-hydroxytryptamine receptor 2A (Homo sapiens), sequence (P28223 whole entry, looked up): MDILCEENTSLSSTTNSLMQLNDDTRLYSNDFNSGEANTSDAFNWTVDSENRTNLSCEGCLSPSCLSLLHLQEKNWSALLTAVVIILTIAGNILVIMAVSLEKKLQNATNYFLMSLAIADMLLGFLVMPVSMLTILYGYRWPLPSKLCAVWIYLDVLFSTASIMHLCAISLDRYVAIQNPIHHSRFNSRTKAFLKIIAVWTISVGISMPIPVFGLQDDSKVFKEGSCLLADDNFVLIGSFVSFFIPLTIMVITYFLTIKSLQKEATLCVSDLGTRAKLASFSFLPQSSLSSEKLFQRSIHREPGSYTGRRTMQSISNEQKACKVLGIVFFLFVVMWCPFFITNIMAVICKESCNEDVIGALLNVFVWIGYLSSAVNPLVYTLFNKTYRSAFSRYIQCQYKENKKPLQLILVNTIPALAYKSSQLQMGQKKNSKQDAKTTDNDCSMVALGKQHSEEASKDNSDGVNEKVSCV

Consider `C=CCN(CC=C)CC=C`, for which the Potency result in [1], in [2], in [3], in assay [4], in assay [5] and in assay [6] was “inactive” each time. Moreover, the Potency result in [7], in assay [8], in [9], in [10], in assay [11] and in [12] was “inactive” throughout. In addition, the Potency result in [13], in [14], in assay [15], in [16] and in assay [17] was “inactive” in each case.
For the molecule `C=CC(=C)CCCC(C)(C)OC(C)=O`, the Potency entry in assay [1], in assay [2], in [3], in assay [4], in assay [5] and in [6] was “inactive” each time. Further, the Potency entry in [7], in assay [8], in assay [9], in assay [10], in assay [11] and in assay [12] was “inactive” throughout. Moreover, the Potency result in assay [13], in assay [15], in [18], in assay [16] and in assay [17] was “inactive” each time.
As for `C[C@@H]1CN(c2c(F)c(F)c3c(=O)c(C(=O)O)cn(C4CC4)c3c2F)C[C@H](C)N1`, the activity change, negative = cytotoxicity in assay [1] was -4.39% [at 19 µM]; in assay [6], 0.644% [at 13.5 µM]; in assay [7], 9.6% [at 13.5 µM]; in assay [8], -8.27% [at 13.5 µM]. In assay [2], the activity, positive = activation is 2.76% [at 19 µM]. In addition, the activity change in assay [3] was 0.18% [at 11.8 µM, hits give high values]. Moreover, the activation is -0.0587% [at 15.8 µM] in assay [4]; -1.01% [at 11.8 µM] in assay [5]; -2.83% [at 15.9 µM] in assay [10]; -1.01% [at 15.8 µM] in assay [12]; -2.17% [at 19 µM] in assay [13]; 18.6% [at 19 µM] in assay [16]. Moreover, the activity, negative = inhibition in assay [9] is 0.835% [at 12.7 µM]; in [11] it was 7.07% [at 12.6 µM]. Also, the activity change, negative = inhibition is -4.7% [at 19 µM] in assay [15] and -0.82% [at 18.9 µM] in assay [17].
Take `CCCCCCCCCCCCOC(C)=O`: the Potency result in assay [1], in [2], in assay [3], in assay [4], in assay [5] and in [6] was “inactive” each time. Besides, the Potency result in assay [7], in [8], in [10], in assay [11], in assay [12] and in [13] was “inactive” throughout. Further, the Potency result in [14], in [18], in assay [16] and in assay [17] was “inactive” throughout. For the same molecule, in assay [9], the Potency is 2110 nM (active).
For the molecule `CCN(CC)C(=O)c1ccc(O)c(OC)c1`, the Potency entry in [1], in assay [2], in [3], in assay [4], in assay [5] and in [6] was “inactive” in each case. Moreover, the Potency result in assay [7], in assay [8], in assay [9], in assay [10], in assay [11] and in assay [12] was “inactive” each time. For the same molecule, the Potency result in assay [13], in assay [14] and in [16] was “inactive” in each case.
For the molecule `Cc1ccc(Br)cc1`, the Potency entry in assay [1], in assay [2], in [3], in assay [4], in assay [5] and in [6] was “inactive” in each case. Besides, the Potency result in assay [7], in assay [8], in [9], in assay [10], in assay [11] and in assay [12] was “inactive” each time. Besides, the Potency entry in assay [13], in assay [14], in assay [15] and in [17] was “inactive” in each case.
Turning to `CC(C)(N)C#N`, the Potency result in [1], in assay [2], in assay [3], in assay [4], in assay [5] and in [6] was “inactive” each time. Further, the Potency result in assay [7], in assay [8], in assay [9], in assay [10], in assay [11] and in [12] was “inactive” throughout. In addition, the Potency entry in [13], in [14], in assay [15], in assay [16] and in assay [17] was “inactive” throughout.
With `CCOC(=O)OCC`, the Potency entry in assay [1], in [2], in [3], in [4], in assay [5] and in assay [6] was “inactive” each time. In addition, the Potency result in assay [7], in assay [8], in assay [9], in assay [10], in assay [11] and in [12] was “inactive” each time. The Potency result in assay [13], in assay [14], in assay [16] and in [17] was “inactive” each time.
